The values below come from PubChem BioAssay AID588354 (The Scripps Research Institute Molecular Screening Center, 2011).

The inhibition is the change of the read-out against control, counted positive when it falls.

The structures appear in SMILES notation. The whole screen tested about 360,000 compounds, of which about 430 (0.12%) were called active. Only a selection was taken, and actives are over-represented in it overall. Values without a mark were called inactive.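 How the source made its calls: active means inhibition above the campaign mean plus 3 SD, with each screening campaign given its own cutoff (cut at about 60% in these data); inactive means the rest.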

This assay deals with Nuclear receptor coactivator 1 (Homo sapiens) (UniProt Q15788). Kind of assay: NCOA1 GAL4-fusion reporter inhibition – cell-based, luminescence, primary screen (AID 588354).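 Further: 0% = DMSO treated cells and 100% = gossypol at 36 µM.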 To be noted: HEK293 GAL4-SRC1 luciferase reporter, at 3.6 µM, stronger effect = higher value.
Nuclear receptor coactivator 1 (Homo sapiens), sequence (Q15788 whole entry, looked up, the tested form may be a part): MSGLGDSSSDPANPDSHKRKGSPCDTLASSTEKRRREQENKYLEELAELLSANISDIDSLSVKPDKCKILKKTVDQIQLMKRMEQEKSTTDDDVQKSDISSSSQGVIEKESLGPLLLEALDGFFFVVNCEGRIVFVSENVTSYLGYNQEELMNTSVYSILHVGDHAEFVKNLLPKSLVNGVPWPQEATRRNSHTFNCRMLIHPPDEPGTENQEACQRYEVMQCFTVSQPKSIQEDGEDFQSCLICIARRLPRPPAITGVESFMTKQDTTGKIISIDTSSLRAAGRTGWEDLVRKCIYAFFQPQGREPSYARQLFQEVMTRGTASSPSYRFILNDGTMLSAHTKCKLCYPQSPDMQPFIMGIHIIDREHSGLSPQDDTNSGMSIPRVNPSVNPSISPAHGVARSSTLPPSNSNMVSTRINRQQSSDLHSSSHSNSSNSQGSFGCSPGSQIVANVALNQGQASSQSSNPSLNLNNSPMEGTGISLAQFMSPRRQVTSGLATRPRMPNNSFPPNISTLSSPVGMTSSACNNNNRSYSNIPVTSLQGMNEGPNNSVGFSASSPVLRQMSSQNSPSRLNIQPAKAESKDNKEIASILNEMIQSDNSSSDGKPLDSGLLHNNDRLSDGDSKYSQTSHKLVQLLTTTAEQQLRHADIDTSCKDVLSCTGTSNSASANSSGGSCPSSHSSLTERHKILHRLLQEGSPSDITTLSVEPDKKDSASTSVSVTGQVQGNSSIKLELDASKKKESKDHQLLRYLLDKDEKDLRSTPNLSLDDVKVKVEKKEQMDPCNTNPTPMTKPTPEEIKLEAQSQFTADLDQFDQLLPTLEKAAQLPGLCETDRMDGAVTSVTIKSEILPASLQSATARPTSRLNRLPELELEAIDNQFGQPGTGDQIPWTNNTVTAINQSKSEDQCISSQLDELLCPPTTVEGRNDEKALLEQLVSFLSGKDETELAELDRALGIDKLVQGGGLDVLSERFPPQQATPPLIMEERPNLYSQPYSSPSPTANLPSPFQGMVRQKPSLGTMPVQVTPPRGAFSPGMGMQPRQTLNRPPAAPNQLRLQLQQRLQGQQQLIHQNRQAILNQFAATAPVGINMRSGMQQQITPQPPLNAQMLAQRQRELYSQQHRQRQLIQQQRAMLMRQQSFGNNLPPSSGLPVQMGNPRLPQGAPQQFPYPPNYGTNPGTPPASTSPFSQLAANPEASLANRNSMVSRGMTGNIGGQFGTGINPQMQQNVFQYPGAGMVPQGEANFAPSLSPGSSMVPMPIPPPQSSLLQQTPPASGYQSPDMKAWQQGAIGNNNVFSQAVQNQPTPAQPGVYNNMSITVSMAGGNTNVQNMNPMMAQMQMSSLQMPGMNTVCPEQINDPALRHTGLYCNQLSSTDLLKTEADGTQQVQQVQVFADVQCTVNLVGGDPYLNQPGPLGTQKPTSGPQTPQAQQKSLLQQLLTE
On to `Cc1cccc(C)c1Cn1c(C)c(C(=O)NCc2cccc(Cl)c2)sc1=O`, for which the inhibition was -0.2%.
As for `COc1ccc(OC)c(S(=O)(=O)Nc2cccc(-c3ccc4nncn4n3)c2)c1`, the inhibition is -20.7%.
The figure for `CCOc1ccccc1NS(=O)(=O)c1c[nH]c(C(=O)OC)c1` is -15%.
As for `Nc1c(N(CCCO)C(=O)C2CCCC2)c(=O)[nH]c(=O)n1Cc1ccccc1`, the figure is -4.42%; as for `COc1ccc(CNC(=O)COC(=O)c2sccc2C)cc1OC`, 2.6%.
The figure for `COCCn1c(N)c(NCc2ccccc2)c(=O)[nH]c1=O` is -11.5%.
For the compound `O=C(Nc1cc(S(=O)(=O)N2CCOCC2)ccc1N1CCOCC1)c1c(F)cccc1Cl`, the inhibition is 4.42%.
As for `CCCCCCCCn1c2c(c(=N)c3c1CCC3)CCCC2`, the figure is 69% (active); as for `CC(NC(=O)c1ccccc1C(=O)O)c1ccc(-n2ccnc2)cc1` (stereo not given), -1.09%; as for `O=C(O)c1n[nH]nc1-c1ccccc1`, 10.2%.
The figure for `Cc1ccc(CSCC2Nc3ccc(C(=O)N4CCN(c5ccc(F)cc5)CC4)cc3NC2=O)cc1` (stereo not given) is 2.74%; for `Cc1cccc(C(=O)N2CCCC(Nc3ccc(C(C)C)cc3)C2)n1` (stereo not given) it is 1.61%.
The figure for `COc1ccc2c(c1)N(C)/C(=C1/SC(=S)N(NC(C)=O)C1=O)S2` is -35.2%; for `O=C(CCc1ccc(S(=O)(=O)N2CCOCC2)cc1)Nc1ccc2ccccc2c1` it is -5.83%.
Take `Cc1cc(NC(=O)CSc2nccn2-c2ccc([N+](=O)[O-])cc2)no1`: the inhibition is -17%.
As for `Nc1cc2c(cc1Br)-c1ccc(F)cc1C2=O`, the figure is -13.1%; as for `CCOC(=O)c1cc(C(=O)Nc2ccc(S(=O)(=O)Nc3ccc(OC)cc3)cc2)nn1C`, 7.15%.
As for `CCn1nc(C(=O)Nc2ccc(N3CCOCC3)cc2)c2ccccc2c1=O`, the figure is -1.53%; as for `CC1=C(C(=O)N(C)C)C(c2ccccc2OC(F)F)NC(=O)N1` (stereo not given), 4.69%.
The figure for `c1cnc(NC2C3CC4CC(C3)CC2C4)nc1` (stereo not given) is -13.6%.
Consider `Cc1cc(C)cc(NC(=O)CSCc2cnn(-c3ccccc3)c2-n2cccc2)c1`, for which the inhibition was 0.69%.
As for `Clc1ccc2nc(CSc3ccccc3)cn2c1`, the figure is -91.3%; as for `CO/N=C/c1cn(-c2ccc(Cl)cc2)nn1`, -12.7%.
As for `CS(=O)(=O)Nc1ccccc1C(=O)OCC(=O)NC1CC1`, the figure is -13.3%.
As for `Cc1oc(C(N)=O)cc1COc1ccc(C(N)=O)cc1`, the figure is 11.6%.
